# A number with no mark means an inactive call.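 Rule for the calls: active = score above 5; some higher scores were not called.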
# Test system: S. cerevisiae SK1 pCDA2-eGFP (USY613), sporulating
# Assay: CDA2-GFP sporulation assay sensitivity score (z-score vs DMSO controls); higher = stronger inhibition of sporulation, active = hit call of the paper
row,Compound,CDA2-GFP sporulation assay sensitivity score
1,"C/C=C1\[C@H]2C=C(C)C[C@]1(N)c1ccc(=O)[nH]c1C2 [Huperzine a] (stock concentration (mM, diluted 1:100): 10)",3.17
2,"C=CC[C@@H]1/C=C(\C)C[C@H](C)C[C@H](OC)[C@H]2O[C@@](O)(C(=O)C(=O)N3CCCC[C@H]3C(=O)O[C@H](/C(C)=C/[C@@H]3CC[C@@H](O)[C@H](OC)C3)[C@H](C)[C@@H](O)CC1=O)[C@H](C)C[C@@H]2OC [Tacrolimus] (stock concentration (mM, diluted 1:100): 10)",0.75
3,"O=c1ncc(F)c[nH]1 [5-Fluoro-2-Pyrimidone] (stock concentration (mM, diluted 1:100): 10)",0.54
4,"Cc1ccnc2c1NC(=O)c1cccnc1N2C1CC1 [Viramune] (stock concentration (mM, diluted 1:100): 10)",-3.55
5,"Nc1nc(O)c2ncn(CCC(CO)CO)c2n1 [Penciclovir] (stock concentration (mM, diluted 1:100): 10)",0.81
6,"CC(=O)CCCCn1c(=O)c2c(ncn2C)n(C)c1=O [Pentoxifylline] (stock concentration (mM, diluted 1:100): 10)",0.09
7,"CC(=O)NCCCCCCNC(C)=O [Hexamethylene bisacetamide] (stock concentration (mM, diluted 1:100): 10)",0.71
8,"CC(=O)NC[C@H]1CN(c2ccc(N3CCOCC3)c(F)c2)C(=O)O1 [Linezolide] (stock concentration (mM, diluted 1:100): 10)",0.79
